# From ChEMBL document CHEMBL3988442, “University of Dundee, Small-Polar-MMV Screening Library” (2021)
# The campaign covered roughly 48,000 compounds. About 13,000 (27%) showed an effect of 50% or more. This is one part of the list.
# Tested on: Wolbachia pipientis
# Assay: Anti-Wolbachia Cell-Based Screen
# Type: functional
# Parameters: scale not given: in the data most compounds retested in dose-response had high values
# Conditions: 5 µM
row,Structure (SMILES),Percent Effect [%]
1,CCCS(=O)(=O)N1C[C@@H](c2ccccc2)[C@@]2(CCNC2=O)C1,108.5
2,CN(C)C(=O)C1CN(Cc2cscn2)CCN(S(C)(=O)=O)C1 (centres undefined),29.17
3,COCc1csc(NC(=O)NCc2ccc(C)s2)n1,0.0103
4,NC(=O)C1CCN(Cn2nc(-c3ccc(F)cc3)oc2=O)CC1,-1.438
5,O=C(C1CCOc2ccccc2C1)N1Cc2cnn(CCO)c2C1 (centres undefined),-2.46
6,CC(C)CNC(=O)c1nc2c(s1)CCN(C(=O)c1cccnc1)CC2,-3.468
7,c1ccc(CN2CCC(NCCSc3cnn[nH]3)C2)cc1 (centres undefined),-16.66
8,Cn1ccc(C2CCCCN2C(=O)c2cccc(Cn3cccn3)c2)n1 (centres undefined),-10.23
9,CC(C)CCN(C(=O)c1cc2c([nH]c1=O)CCCC2=O)C1CC1,-4.935
10,CCc1noc(CN(C)C(=O)c2ccnc(OC3CCC3)c2)n1,-5.488
11,COc1ccc(S(N)(=O)=O)cc1C(=O)N(C)Cc1cc(C)on1,5.855
12,COCCN(Cc1nccs1)C(=O)c1cc(-c2ccc(C)s2)n[nH]1,-12.01
13,Cn1ccc(C(=O)N2CCOC(c3ccc(C(N)=O)cn3)C2)n1 (centres undefined),91.81
14,CC(=O)N1CCC(c2ccnc(Nc3cncnc3)n2)CC1,88.64
15,COCCN1CCC(NCc2ccc(C#N)cc2)C1 (centres undefined),-5.015
16,CCC(C(=O)NC1CCCCC1)n1cccc(OC)c1=O (centres undefined),-2.043
17,O=C(Cc1ccsc1)NCC1OCCc2cn(CC3CC3)nc21 (centres undefined),-4.734
18,O=C(NCCN1CCOCC1)Nc1cc(F)ccc1-n1cccn1,-8.933
19,O=C(O)C(F)(F)F.O=C(c1ccc[nH]1)N1CCCn2c(CNC3CCC3)nnc2C1,88.36
20,c1csc(-c2nc(CN3CCOC(Cn4cccn4)C3)cs2)c1 (centres undefined),96.48
21,COCCN1CCC(CN(CC2CCCO2)C(=O)CNC(C)=O)CC1 (centres undefined),106.5
22,CCc1ccc(NS(=O)(=O)CC2=NC(=O)n3cccc3C2=O)cc1,11.57
23,CCOCCC(=O)NCC(C)c1ccsc1 (centres undefined),1.929
24,CC(C)(C)OC(=O)N1CSC[C@@H]1C(=O)NCc1ccncc1,-9.296
25,Cc1cc(C(F)(F)F)nc(CNC(=O)CCCN2CCCCC2)n1,-0.7363
26,COCCN1CCc2cc(C(=O)NC(C)C)c(NCC(C)C)nc2CC1.O=C(O)C(F)(F)F.O=C(O)C(F)(F)F,1.817
27,CNC(=O)c1cc2c(s1)CCN(C(=O)CCC1CCCN(C)C1)C2 (centres undefined),-26.69
28,CC(C)Sc1ncccc1C(=O)NCc1ccc(O)cc1,102.9
29,CC(C)C(C#N)N1CCN(C(=O)c2cc(-c3ccccn3)no2)CC1 (centres undefined),-9.203
